The labels stand for the following.
B1: TTCC (dsDNA)
DNA 1: GCTATCTAGTGCTCAGTACGCACTGTTCCAGGAAACTTCTGGCAGGACCAGGTCATGAGATCGGAAGAGCACACGTCTGAACTCCAGTCA
DNA 2: TGACTGGAGTTCAGACGTGTGCTCTTCCGATCTCATGACCTGGTCCTGCCAGAAGTTTCCTGGAACAGTGCGTACTGAGCACTAGATAGC
RNA: AAUUUCUACUCUUGUAGAUAGGAAACUUCUGGCAGGACC
B2: TTGA (dsDNA)
DNA 1: GCTATCTAGTGCTCAGTACGCACTGTTGAAGGAAACTTCTGGCAGGACCAGGTCATGAGATCGGAAGAGCACACGTCTGAACTCCAGTCA
DNA 2: TGACTGGAGTTCAGACGTGTGCTCTTCCGATCTCATGACCTGGTCCTGCCAGAAGTTTCCTTCAACAGTGCGTACTGAGCACTAGATAGC
RNA: AAUUUCUACUCUUGUAGAUAGGAAACUUCUGGCAGGACC
B3: ATTA (dsDNA)
DNA 1: GCTATCTAGTGCTCAGTACGCACTGATTAAGGAAACTTCTGGCAGGACCAGGTCATGAGATCGGAAGAGCACACGTCTGAACTCCAGTCA
DNA 2: TGACTGGAGTTCAGACGTGTGCTCTTCCGATCTCATGACCTGGTCCTGCCAGAAGTTTCCTTAATCAGTGCGTACTGAGCACTAGATAGC
RNA: AAUUUCUACUCUUGUAGAUAGGAAACUUCUGGCAGGACC
B4: ATTC (dsDNA)
DNA 1: GCTATCTAGTGCTCAGTACGCACTGATTCAGGAAACTTCTGGCAGGACCAGGTCATGAGATCGGAAGAGCACACGTCTGAACTCCAGTCA
DNA 2: TGACTGGAGTTCAGACGTGTGCTCTTCCGATCTCATGACCTGGTCCTGCCAGAAGTTTCCTGAATCAGTGCGTACTGAGCACTAGATAGC
RNA: AAUUUCUACUCUUGUAGAUAGGAAACUUCUGGCAGGACC
B5: AATC (dsDNA)
DNA 1: GCTATCTAGTGCTCAGTACGCACTGAATCAGGAAACTTCTGGCAGGACCAGGTCATGAGATCGGAAGAGCACACGTCTGAACTCCAGTCA
DNA 2: TGACTGGAGTTCAGACGTGTGCTCTTCCGATCTCATGACCTGGTCCTGCCAGAAGTTTCCTGATTCAGTGCGTACTGAGCACTAGATAGC
RNA: AAUUUCUACUCUUGUAGAUAGGAAACUUCUGGCAGGACC
B6: TTCT (dsDNA)
DNA 1: GCTATCTAGTGCTCAGTACGCACTGTTCTAGGAAACTTCTGGCAGGACCAGGTCATGAGATCGGAAGAGCACACGTCTGAACTCCAGTCA
DNA 2: TGACTGGAGTTCAGACGTGTGCTCTTCCGATCTCATGACCTGGTCCTGCCAGAAGTTTCCTAGAACAGTGCGTACTGAGCACTAGATAGC
RNA: AAUUUCUACUCUUGUAGAUAGGAAACUUCUGGCAGGACC
B7: TTTC (dsDNA)
DNA 1: GCTATCTAGTGCTCAGTACGCACTGTTTCAGGAAACTTCTGGCAGGACCAGGTCATGAGATCGGAAGAGCACACGTCTGAACTCCAGTCA
DNA 2: TGACTGGAGTTCAGACGTGTGCTCTTCCGATCTCATGACCTGGTCCTGCCAGAAGTTTCCTGAAACAGTGCGTACTGAGCACTAGATAGC
RNA: AAUUUCUACUCUUGUAGAUAGGAAACUUCUGGCAGGACC
B8: ATTG (dsDNA)
DNA 1: GCTATCTAGTGCTCAGTACGCACTGATTGAGGAAACTTCTGGCAGGACCAGGTCATGAGATCGGAAGAGCACACGTCTGAACTCCAGTCA
DNA 2: TGACTGGAGTTCAGACGTGTGCTCTTCCGATCTCATGACCTGGTCCTGCCAGAAGTTTCCTCAATCAGTGCGTACTGAGCACTAGATAGC
RNA: AAUUUCUACUCUUGUAGAUAGGAAACUUCUGGCAGGACC
B9: TTTG (dsDNA)
DNA 1: GCTATCTAGTGCTCAGTACGCACTGTTTGAGGAAACTTCTGGCAGGACCAGGTCATGAGATCGGAAGAGCACACGTCTGAACTCCAGTCA
DNA 2: TGACTGGAGTTCAGACGTGTGCTCTTCCGATCTCATGACCTGGTCCTGCCAGAAGTTTCCTCAAACAGTGCGTACTGAGCACTAGATAGC
RNA: AAUUUCUACUCUUGUAGAUAGGAAACUUCUGGCAGGACC
B10: TTTT (dsDNA)
DNA 1: GCTATCTAGTGCTCAGTACGCACTGTTTTAGGAAACTTCTGGCAGGACCAGGTCATGAGATCGGAAGAGCACACGTCTGAACTCCAGTCA
DNA 2: TGACTGGAGTTCAGACGTGTGCTCTTCCGATCTCATGACCTGGTCCTGCCAGAAGTTTCCTAAAACAGTGCGTACTGAGCACTAGATAGC
RNA: AAUUUCUACUCUUGUAGAUAGGAAACUUCUGGCAGGACC
B11: TTGC (dsDNA)
DNA 1: GCTATCTAGTGCTCAGTACGCACTGTTGCAGGAAACTTCTGGCAGGACCAGGTCATGAGATCGGAAGAGCACACGTCTGAACTCCAGTCA
DNA 2: TGACTGGAGTTCAGACGTGTGCTCTTCCGATCTCATGACCTGGTCCTGCCAGAAGTTTCCTGCAACAGTGCGTACTGAGCACTAGATAGC
RNA: AAUUUCUACUCUUGUAGAUAGGAAACUUCUGGCAGGACC
B12: ATTT (dsDNA)
DNA 1: GCTATCTAGTGCTCAGTACGCACTGATTTAGGAAACTTCTGGCAGGACCAGGTCATGAGATCGGAAGAGCACACGTCTGAACTCCAGTCA
DNA 2: TGACTGGAGTTCAGACGTGTGCTCTTCCGATCTCATGACCTGGTCCTGCCAGAAGTTTCCTAAATCAGTGCGTACTGAGCACTAGATAGC
RNA: AAUUUCUACUCUUGUAGAUAGGAAACUUCUGGCAGGACC
B13: AATA (dsDNA)
DNA 1: GCTATCTAGTGCTCAGTACGCACTGAATAAGGAAACTTCTGGCAGGACCAGGTCATGAGATCGGAAGAGCACACGTCTGAACTCCAGTCA
DNA 2: TGACTGGAGTTCAGACGTGTGCTCTTCCGATCTCATGACCTGGTCCTGCCAGAAGTTTCCTTATTCAGTGCGTACTGAGCACTAGATAGC
RNA: AAUUUCUACUCUUGUAGAUAGGAAACUUCUGGCAGGACC

One assay concerns the target dAsCas12a WT (Acidaminococcus sp., UniProt U2UMQ6 1-1307, D908A;E993A;D1235A). As to the kind of experiment: Spec-seq (native PAGE EMSA with sequencing of bound and unbound); 25 mM Tris-HCl pH 7.4, 150 mM KCl, 5 mM MgCl2, 10% glycerol, 1 mM DTT, 40 ng/uL salmon sperm DNA; 400 nM Cas12a, 480 nM crRNA, 50 nM library, 37 C 1 h; native P; high values mean tight binding.
Details: not given
On the technique in general: Mobility shift assays separate free from complexed probe on a gel.
Turning to B1, the binding signal was -7.28 lnKA.

Consider B2, for which the binding signal was -8.14 lnKA.

B3: the binding signal is -6.74 lnKA.

Regarding B4, the binding signal is -6.67 lnKA.

In the case of B6, the binding signal was -8.65 lnKA.

In the case of B7, the binding signal was found to be 0.0688 lnKA.

Take B8: the binding signal is -7.65 lnKA.

B9 displayed a binding signal of -1.4 lnKA.

Molecule B10 showed a binding signal of -5.51 lnKA.

For the molecule B11, the binding signal is -8.28 lnKA.

With B12, the binding signal was -8.27 lnKA.

The next assay concerns the target dAsCas12a Ultra (Acidaminococcus sp., UniProt U2UMQ6 1-1307, M537R;F870L;D908A;E993A;D1235A). Kind of assay: Spec-seq (native PAGE EMSA with sequencing of bound and unbound); 25 mM Tris-HCl pH 7.4, 150 mM KCl, 5 mM MgCl2, 10% glycerol, 1 mM DTT, 40 ng/uL salmon sperm DNA; 400 nM Cas12a, 480 nM crRNA, 50 nM library, 37 C 1 h; native PAGE at room temperature; high values mean tight binding. The conditions noted are these: protein: recombinant.
For the molecule B1, the binding signal was -4.81 lnKA.

Consider B2, for which the binding signal is -6.6 lnKA.

B3: the binding signal is -4.56 lnKA.

In the case of B4, the binding signal was -4.57 lnKA.

Regarding B5, the binding signal was -8.65 lnKA.

As for B6, the binding signal was -6.53 lnKA.

For the molecule B7, the binding signal was -0.0656 lnKA.

Regarding B8, the binding signal is -5.43 lnKA.

In the case of B9, the binding signal was -0.474 lnKA.

B10: the binding signal is -3.17 lnKA.

On to B11, for which the binding signal was -6.02 lnKA.

Take B12: the binding signal was -7.31 lnKA.

B13: the binding signal is -8.32 lnKA.

For a further assay, the target named is dAsCas12a E174R (Acidaminococcus sp., UniProt U2UMQ6 1-1307, E174R;D908A;E993A;D1235A). The assay is described as above. The conditions noted are these: protein: recombinant.
On to B1, for which the binding signal was -4.78 lnKA.

Take B2: the binding signal was -7.49 lnKA.

In the case of B3, the binding signal was -2.6 lnKA.

As for B4, the binding signal was -3.93 lnKA.

As to B5, the binding signal was -8.08 lnKA.

On to B6, for which the binding signal was -6.23 lnKA.

With B7, the binding signal was -0.339 lnKA.

Regarding B8, the binding signal was -4.83 lnKA.

For B9, the binding signal was -0.628 lnKA.

With B10, the binding signal is -2.29 lnKA.

For B11, the binding signal is -6.51 lnKA.

Regarding B12, the binding signal was -6.8 lnKA.

Turning to B13, the binding signal is -7.04 lnKA.

The target of the next assay is dAsCas12a S542R (Acidaminococcus sp., UniProt U2UMQ6 1-1307, S542R;D908A;E993A;D1235A). The assay is described as above. Conditions: protein: recombinant.
Turning to B1, the binding signal is -1.16 lnKA.

For B2, the binding signal was -6.46 lnKA.

For the molecule B3, the binding signal was -4.16 lnKA.

On to B4, for which the binding signal is -4.41 lnKA.

On to B5, for which the binding signal was -8.19 lnKA.

In the case of B6, the binding signal was -3.26 lnKA.

With B7, the binding signal was -0.143 lnKA.

As to B8, the binding signal was -4.9 lnKA.

For B9, the binding signal is -0.333 lnKA.

Consider B10, for which the binding signal was -2.76 lnKA.

As for B11, the binding signal was -6.74 lnKA.

Consider B12, for which the binding signal is -7.13 lnKA.

In the case of B13, the binding signal was -8.13 lnKA.

A further assay deals with dAsCas12a K548R (Acidaminococcus sp., UniProt U2UMQ6 1-1307, K548R;D908A;E993A;D1235A). Described as above. Conditions: protein: recombinant.
For B1, the binding signal was -6.53 lnKA.

Consider B2, for which the binding signal was -8.53 lnKA.

As to B3, the binding signal was -5.45 lnKA.

With B4, the binding signal was -5.19 lnKA.

Regarding B5, the binding signal is -8.64 lnKA.

As for B6, the binding signal is -8.32 lnKA.

For B7, the binding signal is 0.462 lnKA.

Consider B8, for which the binding signal was -6.23 lnKA.

In the case of B9, the binding signal was -0.458 lnKA.

In the case of B10, the binding signal was -4.73 lnKA.

Regarding B11, the binding signal was -7.43 lnKA.

As to B12, the binding signal was -8.23 lnKA.

In a further assay the target is d-enCas12a (Acidaminococcus sp., UniProt U2UMQ6 1-1307, E174R;S542R;K548R;D908A;E993A;D1235A). Described as above. Conditions: protein: recombinant.
Take B1: the binding signal is -0.274 lnKA.

As for B2, the binding signal was -4.32 lnKA.

Consider B3, for which the binding signal was -0.456 lnKA.

As to B4, the binding signal was -0.519 lnKA.

For the molecule B5, the binding signal is -2.56 lnKA.

On to B6, for which the binding signal is -0.829 lnKA.

For the molecule B7, the binding signal was found to be 0.00167 lnKA.

Turning to B8, the binding signal is -1.2 lnKA.

Turning to B9, the binding signal was -0.151 lnKA.

Turning to B10, the binding signal is -0.44 lnKA.

Consider B11, for which the binding signal is -2.75 lnKA.

As for B12, the binding signal is -2.42 lnKA.

As to B13, the binding signal was -2.24 lnKA.

Another assay has as its target d-enCas12a-Ultra (Acidaminococcus sp., UniProt U2UMQ6 1-1307, E174R;S542R;K548R;M537R;F870L;D908A;E993A;D1235A). The assay is described as above. Conditions: protein: recombinant.
Regarding B1, the binding signal is -0.0946 lnKA.

For B2, the binding signal was -2.04 lnKA.

In the case of B3, the binding signal was -0.172 lnKA.

With B4, the binding signal was -0.186 lnKA.

Consider B5, for which the binding signal was -0.883 lnKA.

Turning to B6, the binding signal is -0.251 lnKA.

For B7, the binding signal amounted to 0.033 lnKA.

As for B8, the binding signal was -0.339 lnKA.

In the case of B9, the binding signal is -0.067 lnKA.

In the case of B10, the binding signal was -0.171 lnKA.

As to B11, the binding signal was -0.707 lnKA.

Take B12: the binding signal is -0.548 lnKA.

As to B13, the binding signal was -0.762 lnKA.
